Pf growth 96h = P. falciparum growth inhibition at 96 hour, primary screen for plastid delayed-death inhibitors; P. falciparum luciferase reporter growth, 96 h; 320,000 tested, 6.9% active; Potency, µM (highest dose often 28.7 µM), most hits filed as inhibitors
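Cell-based qHTS: luciferase-tagged P. falciparum in erythrocytes (2% hematocrit, 0.05% parasitemia final) incubated with compounds for 96 hours, 37 C, 5% CO2; luciferase detection reagent then added and luminescence measured.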
Pf growth 48h = P. falciparum growth inhibition at 48 hours (one generation); 310,000 tested, 5.9% active; Potency, µM (titrated, usually from 28.7 µM), actives largely listed as inhibitors; P. falciparum luciferase growth in erythrocytes, 48 h
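Erythrocytes infected with P. falciparum carrying an integrated firefly luciferase reporter (2% hematocrit, 0.1% parasitemia final) were exposed to compounds in RPMI 1640 with 0.5% Albumax at 37 C, 5% CO2. Growth inhibition was scored as reduced luminescence.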
NS1 inh = influenza NS1 inhibition | 270,000 tested, 0.4% active | Potency, µM (series often up to 46.1 µM) | AID 2326; calls by dose curve; also: actives are rising curves; nearly all actives have a fitted effect of over 50% in size
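S. cerevisiae expressing influenza A NS1, grown in glucose, washed, then diluted 1:100 into pH 6.0 -URA galactose medium with 23 nl compound. Growth recovery read as OD600; NS1-free strain serves as control.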
CHX counter = counter-screen hit for Shiga toxin inhibitors, cycloheximide. cell reporter, cycloheximide protein synthesis inhibition counterscreen. max response, %. 300,000 tested, 12% active. AID 2314; in the data active = max response mostly above about 13%, no sharp cut-off; inactive = mostly below about 14%; also: read at 38.3 µM for the half of the compounds with a filed dose
Shiga toxin inh = blocks Shiga toxin action in Vero cells | Vero cells, Shiga toxin protein synthesis inhibition reporter | inhibition, % at 38.7 µM | 290,000 tested, 9.2% active; in the data active = inhibition mostly above about 28%, no sharp cut-off; inactive = mostly below about 43%
Giardia FBPA inh = inhibitors of Giardia lamblia fructose-1,6-bisphosphate aldolase; A8B2U2; purified Giardia FBPA; Potency, µM (series often up to 59.6 µM), usual class: inhibitors; 290,000 tested, 0.71% active; AID 2451; also: nearly all actives have a fitted effect of over 55% in size
Target sequence (A8B2U2 whole entry, looked up): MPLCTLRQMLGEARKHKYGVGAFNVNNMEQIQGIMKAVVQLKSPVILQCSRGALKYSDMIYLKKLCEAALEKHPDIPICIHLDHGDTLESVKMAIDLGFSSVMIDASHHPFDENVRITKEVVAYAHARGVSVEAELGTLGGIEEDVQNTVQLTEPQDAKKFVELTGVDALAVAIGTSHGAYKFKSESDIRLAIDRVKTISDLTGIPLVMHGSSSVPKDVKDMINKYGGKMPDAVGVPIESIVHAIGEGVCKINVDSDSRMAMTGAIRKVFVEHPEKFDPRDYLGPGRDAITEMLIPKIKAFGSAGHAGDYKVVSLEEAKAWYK
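Giardia FBPA (40 nM reagent) was preincubated 10 min at RT with compound (up to 57.5 uM final), then substrate plus GAPDH/TPI/NAD/arsenate coupling system with diaphorase/resazurin was added; resorufin fluorescence (525/598 nm) was read after 20 min.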
Each line names hits and unclear results; the compound was inactive in the other large screens. An excerpt weighted towards active compounds, which were near 21% of everything screened. Unless noted, calls follow the shape of the dose curve; as a rule, active = well fitted curve in the direction sought with a large enough effect; inconclusive = small, poorly fitted or top-dose-only effect, or another doubt; inactive = no such curve, though single readings can be large; an effect the other way counts as inactive or inconclusive.

COc1ccc(-c2cc(C(=O)N/N=C/c3sccc3C)c3ccccc3n2)c(OC)c1	Pf growth 96h 11.7µM (no result: Pf growth 48h)
Nc1nc(CSCCO)nc(Nc2ccccc2)n1	none
COC(=O)C1=C(C)N(Cc2ccccc2)C(=NCc2cccc(Cl)c2)N[C@H]1c1ccccc1	Pf growth 96h inconclusive
CC(=O)c1c(C)[nH]c(C2=NNC(=NC(C)(C)C)SC2)c1C	Pf growth 96h 2.62µM, CHX counter 29.4, Shiga toxin inh 82.2, Giardia FBPA inh inconclusive (no result: NS1 inh)
Cc1ccc(NC(=O)CSCC(=O)Nc2ccc(N3CCOCC3)c(Cl)c2)cc1	Pf growth 48h inconclusive
Cc1c(NC(=O)C(C)Sc2n[nH]c(N)n2)c(=O)n(-c2ccccc2)n1C (centres undefined)	none (no result: Pf growth 48h)
N#Cc1cc2sc3nnc(-c4ccncc4)n3c2cc1C#N	Pf growth 96h inconclusive, Pf growth 48h 13µM
CC(C)CCn1c(N)c(S(=O)(=O)c2cccs2)c2nc3ccccc3nc21	Pf growth 96h inconclusive, Pf growth 48h inconclusive
COc1ccc(OCCNC(=O)c2ccccc2Cl)cc1	Pf growth 96h inconclusive
Cc1ccc2c(c1)N(C(=O)CCC(=O)NC1CCN(Cc3ccccc3)CC1)CC(C)O2 (centres undefined)	none
CC(Cc1ccccc1)N1C(=O)c2ccccc2C1=O (centres undefined)	CHX counter 22, Shiga toxin inh 49
FC(F)Oc1ccc(-n2cc(-c3ccc(Cl)cc3)[n+]3c2CCCCC3)cc1	Pf growth 96h inconclusive, Pf growth 48h 1.5µM
O=C(C1=C[C@H](c2ccc(Br)cc2)C[C@H](OCCCCO)O1)N1CCOCC1	CHX counter 12
Cc1nc2ccc(NC(=O)c3sccc3C)cc2s1	CHX counter 64.4, Shiga toxin inh 63.7
Cc1ccc(O)c(NC(=O)c2cc(-c3ccc(F)cc3)on2)c1	CHX counter 41.5 (no result: NS1 inh)
O=C(COC(=O)/C=C/c1cccc(Br)c1)Nc1cccc(S(=O)(=O)NC2=NCCC2)c1	none (no result: NS1 inh, CHX counter, Shiga toxin inh, Giardia FBPA inh)
COc1cc2c(cc1OC)CN(C(=O)COc1ccccc1[N+](=O)[O-])CC2	none
COc1ccc(Cc2nc(-c3cccs3)no2)cc1	CHX counter 32.8, Shiga toxin inh 69.8
O=C(Cn1nnnc1CN1CCOCC1)N1CCC(c2cccc(Cl)c2)C1 (centres undefined)	none
Cc1ccccc1NC(=O)CSc1nnc(NC(=O)C2CC2)s1	none
O=C(CN1CCOCC1)Nc1ccc([N+](=O)[O-])cc1Br	Pf growth 48h inconclusive
CCN(CC)S(=O)(=O)c1ccc(OC)c(NC(=O)c2cccs2)c1	Pf growth 48h inconclusive
COc1ccc(/C=C/C(=O)Nc2ccccc2C)cc1S(=O)(=O)N1CCOCC1	Pf growth 96h inconclusive, Pf growth 48h inconclusive, CHX counter 62, Shiga toxin inh 66
Cc1ccc(C(=O)CCC(=O)OCC(=O)NNC(=O)c2ccc([N+](=O)[O-])cc2)cc1	none (no result: NS1 inh, CHX counter, Shiga toxin inh, Giardia FBPA inh)
COc1cc(OC)cc(C(=O)NCC(=O)OCC(=O)Nc2ccc(C)c(S(=O)(=O)N3CCOCC3)c2)c1	none (no result: NS1 inh, CHX counter, Shiga toxin inh, Giardia FBPA inh)
N#Cc1ccc(-c2ccc(OCC(O)CN3CCCCC3)cc2)cc1 (centres undefined)	Pf growth 96h inconclusive, Pf growth 48h inconclusive
Cc1ccsc1CNCc1cc(Cl)ccc1O	Pf growth 96h 2.9µM, Pf growth 48h 1.7µM (no result: NS1 inh, CHX counter, Shiga toxin inh, Giardia FBPA inh)
Cc1cccc(-n2c(SCC(=O)N3CC(=O)Nc4ccccc43)nc3ccccc3c2=O)c1	Pf growth 96h inconclusive, Pf growth 48h 13.1µM
N#CC(C#N)=C(N)CSc1cccc[n+]1[O-]	Pf growth 96h 12µM, Pf growth 48h 5.2µM (no result: NS1 inh)
CCC1Oc2ccc(C)cc2N(CC(=O)N(Cc2ccc(C)o2)C2CC(C)(C)NC(C)(C)C2)C1=O (centres undefined)	Pf growth 96h inconclusive, Pf growth 48h inconclusive
C[N+]1(C)CCC(=C(c2ccccc2)c2ccccc2)CC1	Pf growth 96h 5.9µM, Pf growth 48h 4.1µM (no result: NS1 inh, CHX counter, Shiga toxin inh)
Cc1c(C(=O)NCC2COc3ccccc3O2)oc2ccc(S(=O)(=O)N3CC(C)CC(C)C3)cc12 (centres undefined)	Pf growth 48h 8.3µM (no result: Pf growth 96h)
COc1ccc(N2CCN(C(=O)c3ccc(NS(=O)(=O)c4ccc(F)cc4)cc3)CC2)cc1	Pf growth 96h inconclusive
Brc1c(CSc2nc3ccccc3s2)nc2ncccn12	Pf growth 96h 3.3µM, CHX counter 23
Cc1ccc2c(c1)C1CN(C)CCC1N2C(=O)Nc1cccc(Cl)c1 (centres undefined)	Pf growth 96h inconclusive, Pf growth 48h inconclusive
O=C(NCCc1ccccn1)c1ccc(OC2CCN(Cc3ccccn3)CC2)cc1	CHX counter 83, Shiga toxin inh 64 (no result: Giardia FBPA inh)
CCn1nc2cc(C(=O)NCC34CC5CC(CC(C5)C3)C4)ccc2c1OC	Pf growth 48h 12µM
